Activity calls are given as the source filed them.
assay: A549 lung cancer cell viability effects, profiling panel, resazurin fluorescence, 24 h, PK04 Diversity Set (AID 1171); conditions: higher = more signal, called active from +8 up or from −8 down; note: test concentration not given here

SMILES	z-score
CN1C(=O)[C@]2(CCC(=O)OC(C)(C)C)N=C(c3ccc(OCCCO)cc3)O[C@@H]2c2ccccc21	-0.877 (inactive)
CC(c1ccccc1)C(O)C1C=CC2C(=O)N(c3ccccc3)C(=O)C2N1Nc1ccc(C#N)cc1 (stereo unspecified)	0.413 (inactive)
COCCOC(=O)N1C(=O)[C@@]2(c3cc(C#CCCO)ccc31)[C@H](C(=O)N1CCN(c3ncccn3)CC1)[C@H]1C(=O)O[C@H](c3ccccc3)[C@H](c3ccccc3)N1[C@@H]2c1ccc(O)cc1	0.249 (inactive)
C#CCN(C/C=C/c1ccccc1)[C@H](CO[Si](C)(C)C(C)(C)C)c1ccccc1	0.403 (inactive)
NCCCC[C@@H]1NC(=O)[C@H]2C[C@@H](C(=O)O)[C@@H](c3cccc(OCCO)c3)N2C1=O	0.506 (inactive)
[N-]=[N+]=NCc1ccccc1C[C@]1(C(=O)N2CCCCC2)N=C(c2ccc(OCCCO)cc2)O[C@H]1c1ccccc1	-0.136 (inactive)
CCCCC(=C=CC[C@H](O)c1ccc(OCCO)cc1)C[C@H](O)c1ccccn1	1.07 (inactive)
CN(C)C(=O)[C@@]1(CCS(=O)(=O)c2ccccc2)N=C(c2ccc(OCCCO)cc2)O[C@H]1c1ccccc1N=[N+]=[N-]	-0.217 (inactive)
[N-]=[N+]=NCc1ccccc1[C@@H]1OC(c2ccc(OCCCO)cc2)=N[C@]1(Cc1ccccc1)C(=O)NCc1ccccc1	0.267 (inactive)
O=C(NCCO)C1=C[C@H](Oc2ccccc2I)[C@@H](O)[C@H](NCc2ccc(F)cc2)C1	-1.45 (inactive)
COc1ccc([Si](C)(C)[C@@H]2[C@@H](CC(=O)N(CCO)Cc3ccccc3)O[C@]3(C(=O)N(Cc4ccc(N5CCC5=O)cc4)c4ccccc43)[C@H]2C)cc1	-1.37 (inactive)
O=C1NC(=O)C2C1C=CC(C(O)c1cccc(O)c1)N2Nc1ccc(Cl)cc1Cl (stereo unspecified)	-0.728 (inactive)
CC(C)C[C@@H]1NC(=O)C([C@@H](C)OCc2ccccc2)NC(=O)[C@@]23C(=O)N[C@@H](Cc4ccccc4)C2[C@H](C)[C@@]2(C)O[C@H]2C3/C=C/CC/C=C/CNC1=O (stereo partly specified)	-0.785 (inactive)
COc1ccc([Si](C)(C)[C@H]2[C@H](CCO)O[C@@]3(C(=O)N(Cc4ccc(N5CCOC5=O)cc4)c4ccccc43)[C@@H]2C)cc1	-1.54 (inactive)
COc1ccc(CCNC(=O)[C@@]2(Sc3ccc(C)cc3)CC(=O)N(Cc3cc(C(F)(F)F)cc(C(F)(F)F)c3)[C@@H]2c2ccc(CO)cc2)cc1	0.423 (inactive)
CCCCC(O)C1C=CC2C(=O)NC(=O)C2N1Nc1ccc(Cl)cc1Cl (stereo unspecified)	-1.99 (inactive)
CO[C@H]1O[C@H](CO)[C@@H](OC(=O)Nc2ccc3c(c2)OCO3)[C@@H]2OC(=O)[C@@H](Cc3ccccc3)C/C=C/C[C@H](Cc3ccccc3)C(=O)O[C@@H]12	-1.64 (inactive)
CN(C)C(=O)[C@]1(Cc2ccccc2CN=[N+]=[N-])N=C(c2ccc(OCCCO)cc2)O[C@@H]1c1ccccc1N=[N+]=[N-]	-1.42 (inactive)
O=C1OCCC=C[C@H]2OC34C=CCN(CCN5CCOCC5)C(=O)[C@H]3N(CCCO)C(=O)[C@@H]4C12 (stereo partly specified)	-0.784 (inactive)
C=CCNC(=O)[C@@H]1[C@H]2C(=O)O[C@H](c3ccccc3)[C@H](c3ccccc3)N2[C@H](c2ccccc2OCCO)[C@@]12C(=O)N(C(=O)OCCOC)c1ccc(C#CCCO)cc12	-0.0256 (inactive)
C=CCC(OC(C)=O)[C@@H]1[C@@H](N(Cc2cccc3ccccc23)C(=O)c2cccc3ccccc23)c2cc(OCCCO)ccc2N1C(=O)Cc1ccc2ccccc2c1 (stereo partly specified)	-0.0737 (inactive)
C=C(COC)/C(=C/C[C@@H](OC(C)=O)c1ccccc1OCCO)c1cc(C(=O)OC)ccc1OC	0.368 (inactive)
COCC(=C=CC[C@@H](O)c1cccc(OCCO)c1)C[C@@H](O)COCc1ccccc1	0.244 (inactive)
CCCCC=C[C@@H](NC(=O)c1ccc(C(F)(F)F)cc1)c1ccccc1	2.14 (inactive)
COC(=O)[C@]1(CO)N=C(c2ccc(OCCCO)cc2)O[C@@H]1c1ccccc1CN=[N+]=[N-]	-0.49 (inactive)
COC(=O)[C@@]1(Cc2ccc(OC)cc2)[C@H]2c3cc(C(=O)N4CCCC4)n(CCc4ccc(OC)c(Br)c4)c3C[C@H]2CN1C(=O)c1ccccc1	0.568 (inactive)

— PubChem BioAssay
